# High-throughput results as filed in PubChem BioAssay.
# Only some compounds are listed: those with a hit (about 3.6% of all), similar ones and a draw of the others.
# VDR inh – blocks the human vitamin D receptor; P11473; VDR-SRC2-3 peptide fluorescence polarization, 2 h; Potency, µM, usual class: inhibitors; 400,000 tested, 0.93% active; AID 504847
#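 Reagent solutions, kept cold and dark, are dispensed first; compounds are then pinned in at 23 nl, plates briefly spun, and incubated 2 h at ambient temperature. Inhibition of VDR–SRC2-3 peptide binding is read by fluorescence polarization.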
# GCN5L2 inh – inhibitors of human GCN5L2 histone acetyltransferase; Q92830; GCN5L2 HAT assay, ThioGlo1 CoA-SH fluorescence; Potency, µM (titrated, usually from 58.9 µM), hits mostly inhibitors; 390,000 tested, 0.21% active
#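 Enzyme at 20nM final was mixed with library compounds for 15 min at room temperature. Peptide H3(1-25) at 75uM, acetyl-CoA at 70uM and ThioGlo1 at 50uM were then added. Plates were read immediately and after 20 min (Ex340nm/Em540nm).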
# Rango complex inh – Rango-importin beta binding inhibition; Q14974; Rango CFP/YFP FRET sensor + importin beta, 45 min; Potency, µM (top dose mostly 92.2 µM); 340,000 tested, 0.031% active; AID 540263; calls by dose curve; further: nearly all actives have a fitted effect of over 15% in size
#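 FRET biosensor (snurportin 1 IBB flanked by EYFP and cerulean), 50 nM, with compound 5 min, then 0.125 microM importin beta in PBS, 1 mM DTT, 0.02% Tween-20, 0.1% BSA. CFP/YFP ratio read after 45 min at room temperature; pre-read flags interference.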
# PI5P4K alpha inh – inhibitors of human PI5P4K alpha. P48426. PI5P4Kalpha enzyme, ADP-Glo luminescence, 60 min; active compounds read low. max response, %. 330,000 tested, 1.2% active. AID 652105; active means max response of -50% or lower; inconclusive means between -30% and -50%; inactive means -30% or higher; further: value at the top dose of about 77 µM
# Target sequence (P48426 whole entry, looked up): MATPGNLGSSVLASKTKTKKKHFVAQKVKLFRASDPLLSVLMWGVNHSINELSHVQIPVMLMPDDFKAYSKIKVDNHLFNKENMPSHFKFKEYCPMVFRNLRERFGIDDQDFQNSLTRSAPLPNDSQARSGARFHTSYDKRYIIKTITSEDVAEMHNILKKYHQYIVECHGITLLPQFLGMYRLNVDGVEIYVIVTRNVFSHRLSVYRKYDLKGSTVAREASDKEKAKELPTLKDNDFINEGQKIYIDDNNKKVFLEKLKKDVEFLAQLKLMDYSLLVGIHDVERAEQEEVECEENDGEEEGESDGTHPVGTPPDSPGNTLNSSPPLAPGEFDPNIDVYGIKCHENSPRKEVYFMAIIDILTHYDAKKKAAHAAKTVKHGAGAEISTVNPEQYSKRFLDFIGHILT
#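 ADP-Glo luminescence end-point after a 60 min room-temperature kinase reaction. PI5P4Kalpha and substrate in HEPES pH 7.4 buffer with EGTA, 0.1% CHAPS and 5% DMSO; ATP at 5 microM final.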
# PLK1 PBD block – PLK1 (human) polo-box domain binding inhibition. 360,000 tested, 2.8% active. Potency, µM, most hits filed as inhibitors. P53350. Plk1 PBD binding of FITC phosphopeptide, fluorescence polarization; further: series mostly up to about 57 µM; nearly all actives have a fitted effect of over 65% in size
# Rango dissoc inh – inhibition of RanGTP-driven Rango-importin beta dissociation | Potency, µM (titrated, usually from 46.1 µM) | Biochemical FRET Rango-importin beta, RanGTP-induced dissociation | 340,000 tested, 0.071% active | AID 540253; calls by dose curve; further: nearly all actives have a fitted effect of over 45% in size
#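 Compounds sat 5 min at room temperature with 0.1 uM Rango biosensor plus 0.25 uM importin beta, then FRET pre-read. RanGTP-RCC1 (0.6 uM Ran, 2mM GTP, 0.2 uM RCC1) added for 45 min, and the CFP/YFP post-read measured blocked complex dissociation.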
# Hits are given with their value; 0 = inactive; ? = inconclusive; - = no result given. Unless noted, the call rests on the fitted dose curve; in most records, active means well fitted curve in the direction sought with a large enough effect; inconclusive means small, poorly fitted or top-dose-only effect, or another doubt; inactive means no such curve, though single readings can be large; an effect the other way counts as inactive or inconclusive.
SMILES,VDR inh,GCN5L2 inh,Rango complex inh,PI5P4K alpha inh,PLK1 PBD block,Rango dissoc inh
CCNC(=S)N1CCc2ccccc2C1,0,0,0,0,0,0
COc1ccc(C=C2c3ccccc3C(=O)c3ccccc32)cc1O,?,0,-,-,-,-
CC(C)CCNC(=O)C(=O)Nc1c2c(nn1-c1ccc(Cl)cc1)CSC2,0,0,-,-,-,-
COc1cccc(/C=N/NC(=O)C(=O)N/N=C/c2cccc(OC)c2OC)c1OC,0,0,0,0,0,0
COc1ccc(OC)c(Nc2ncc3c(n2)CCN(Cc2cc(OC)c(OC)c(OC)c2)C3)c1,0,0,-,-,-,-
N/C(=N\OC(=O)Cc1cccs1)c1ccccc1,0,0,0,-61,0,0
CCOC(=O)CS(=O)(=O)c1ccccc1,0,0,0,0,0,0
Cc1ccc(C)c(S(=O)(=O)c2nnn3c2nc(NCc2ccc4c(c2)OCO4)c2sccc23)c1,0,0,-,-,-,-
Cc1ccc(C(NC(=O)N2CCOCC2)C(Cl)Cl)cc1F (stereo unspecified),0,0,0,0,27µM,0
O=C(CSc1nnc(-c2cccc(S(=O)(=O)N3CCCCC3)c2)o1)NCCC1=CCCCC1,0,0,0,0,21µM,0
O=S(=O)(NCC1CCCO1)c1ccc(Br)s1 (stereo unspecified),0,0,0,0,0,0
Cc1ccc(S(=O)(=O)Nc2nc(C)c(NC(=O)OCCCl)s2)cc1,89.1µM,0,0,0,0,0
COC/C=C/C1=CC2=CC(=O)C(C)(OC(=O)c3cnc4ccccc4n3)C(=O)C2=CN1c1ccccc1 (stereo unspecified),0,0,0,-69.4,0,0
CC(C)c1ccc(NC2CCCN(C(=O)c3cscn3)C2)cc1 (stereo unspecified),0,0,0,0,0,0
CC1CC(C)(C)NC(=O)O1 (stereo unspecified),0,0,0,0,0,0
COC(=O)CCS(=O)(=O)c1nc(-c2ccccc2)cc(C(F)(F)F)n1,20µM,0,0,-,21.2µM,0
CNc1ccnc(-c2ccccc2C(F)(F)F)n1,0,0,-,-,-,-
CCOc1ccc(OCC)c(NC(=O)CCC(=O)N2CCOc3ccccc32)c1,0,0,-,-,-,-
Cc1cc(C)c(C#N)c(Cl)n1,0,0,0,0,0,0
Nc1nc(=S)c2ncn(C3OC(CO)C(O)C3O)c2[nH]1 (stereo unspecified),71µM,?,?,-81,11µM,0
CCCN1CNc2c(c(=O)[nH]c(=S)n2CCc2cccc(OC)c2OC)C1,0,-,-,-,-,-
CCC(C)S(=O)(=O)c1oc(-c2cccs2)nc1S(=O)(=O)c1ccccc1 (stereo unspecified),?,0,-,-,-,-
CCOc1cc(C(=O)NCC(c2ccc(N(C)C)cc2)N2CCOCC2)cc(OCC)c1OCC (stereo unspecified),0,0,-,-,-,-
Cc1cc(OC(C)C(=O)NCc2ccncc2)c2c(C)c(C)c(=O)oc2c1 (stereo unspecified),?,0,0,0,12µM,0
Clc1ccc(SCNc2ccccc2Cl)cc1,?,0,0,0,9.47µM,0
SMILES,VDR inh,GCN5L2 inh,Rango complex inh,PI5P4K alpha inh,PLK1 PBD block,Rango dissoc inh
c1ccc(SSc2ccccn2)nc1,3.16µM,-,0,0,0.67µM,0
O=C(CCN1C(=O)C2C3C=CC(C3)C2C1=O)Nc1nccs1 (stereo unspecified),0,0,0,0,29.9µM,0
Cc1cc(C)c[n+](-c2[nH]c(=O)sc2/C=N/NC([S-])=Nc2ccccc2)c1,?,0,?,0,?,0
COc1ccc(CCNC(=O)Cn2cc(S(=O)(=O)Cc3ccc(F)cc3)c3ccccc32)cc1OC,0,0,-,-,-,-
CCOC(=O)[C@]12Cc3c(cc(OC)c(OC)c3OC)[C@H]1N(Cc1ccccc1)C(=O)c1cc(F)c(F)cc12,-,-,-,0,?,-
CCc1nc(-c2cc(S(=O)(=O)N3CCN(c4ccccc4)CC3)ccc2OC)no1,0,0,-,-,-,-
CCC(C)NC(=O)Cn1c(=O)n(-c2cc(OC)cc(OC)c2)c(=O)c2ccccc21 (stereo unspecified),0,0,-,-,-,-
COc1ccc(/C=C/C(=O)c2ccccc2O)cc1,?,0,0,0,0,0
CCCCc1cc(=O)oc2cc(C)cc(OC(C)C(=O)NCc3ccccn3)c12 (stereo unspecified),0,0,0,0,0,0
O=C(CSc1nnc(CNc2ccc(F)cc2)n1Cc1ccco1)NC1CC1,0,0,?,0,0,0
O=c1[nH]c(=S)[nH]c2scc(-c3ccc(Br)cc3)c12,0,-,0,-55,27µM,0
O=C(NN1C(=O)/C(=C/c2ccc(O)c([N+](=O)[O-])c2)SC1=S)c1ccccc1Cl,0,0,?,-79.1,0,0
COc1ccc(NC(=O)c2cc3ccccc3cc2O)cc1,45µM,0,?,0,30µM,?
O=C(CSc1nnc(CNc2cccc(C(F)(F)F)c2)n1Cc1ccco1)NCc1ccco1,0,0,0,0,29.9µM,0
CCOC(=O)[C@]12Cc3c(cc(OC)c(OC)c3OC)[C@H]1N(Cc1ccccc1)C(=O)c1cc(OC)ccc12,-,-,-,0,7.5µM,-
CC(=O)Nc1cc(O)c2nonc2c1O,4.5µM,-,-,-,-,-
C=C[C@@]1(C)CC(=O)[C@@]2(O)[C@@]3(C)[C@@H](O)CCC(C)(C)[C@@H]3[C@H](O)[C@H](OC(C)=O)[C@@]2(C)O1,0,0,-,-,-,-
CC1=CC(=O)C2C(C)(C)CCC[C@@]2(C)[C@@]1(O)CCc1ccoc1 (stereo partly specified),50µM,0,-,-,-,-
N#Cc1c(=O)c2nc(NCc3ccccc3)ncc2n2ccccc12,0,0,?,0,0,?
CCCCCSc1nnc2c(n1)OC(c1ccc(C)s1)N(C(C)=O)c1ccccc1-2 (stereo unspecified),0,0,-,-,-,-
CCC(Sc1nnc(C)n2c1cc1occc12)C(=O)Nc1ccccc1OC (stereo unspecified),0,0,-,-,-,-
Clc1ccccc1OCCn1cnc2ccccc21,0,0,0,-,0,0
CCc1nnc(NS(=O)(=O)c2ccc(NS(=O)(=O)c3ccc(NC(C)=O)cc3)cc2)s1,-,0,-,-,-,-
COCCCNC1=C(C#N)C(=O)NC(c2cccc([N+](=O)[O-])c2)S1 (stereo unspecified),-,-,-,0,19µM,-
O=[N+]([O-])c1cccc(/C=N/Nc2ccccn2)c1,0,0,0,0,0,0
COc1ccc(C)cc1NC(=O)CN1CCN(c2ccccn2)CC1,?,0,0,0,26.7µM,0
Cn1c(CNc2cccc(C(F)(F)F)c2)n[nH]c1=S,0,0,0,0,27µM,0
COc1ccc(-c2noc(-c3ccc(NCc4ccc(C)cc4)c([N+](=O)[O-])c3)n2)cc1OC,0,0,-,-,-,-
